# Results taken from ChEMBL document CHEMBL4513146, “CO-ADD screening of Karazin Kharkiv National University (Ukraine) compounds”.
# Potency and affinity values are given separately.
# Tests used:
# Klebsiella pneumoniae = conditions: Concentration 32 ug.mL-1;; ASSAY_TEST Inhibition of Bacterial Growth; detection method Absorption (OD600); MEDIA CAMHB; plate type 384well; NBS; CORNING #3640; time 18 hr
# Candida albicans = conditions: Concentration 32 ug.mL-1; ASSAY_TEST Inhibition of Fungal Growth; detection method Absorption (OD530)
# Cryptococcus neoformans = conditions: Concentration 32 ug.mL-1; ASSAY_TEST Inhibition of Fungal Growth; detection method Resazurin; Absorption (OD600-OD570); plate type 384well; NBS; CORNING #3640
Structure (SMILES),Inhibition (Klebsiella pneumoniae) [%],Inhibition (Candida albicans) [%],Inhibition (Cryptococcus neoformans) [%]
CC(C)CCn1c(=O)c2sccc2n2c(=O)n(Cc3ccccc3Cl)nc12,16.14,-1.94,-23.98
Cc1nnc2c(S(=O)(=O)N(Cc3cccc(Cl)c3)c3ccc(F)c(F)c3)cccn12,3.16,2.06,-7.4
O=C(Cn1nc2c(Oc3ccccc3)nccn2c1=O)Nc1ccc(F)cc1Cl,3.51,0.77,-10.04
COc1ccc(NC(=O)Cn2nc3ccc(SCc4ccc(Cl)cc4)nn3c2=O)cc1Cl,-2.5,38.9,-13.55
COc1ccc(-c2cc3c4nnc(CCC(=O)NCc5cccs5)n4ccn3n2)cc1,6.72,-0.32,-11.02
COc1ccc(CNC(=O)Cn2nc3c(N4CCOCC4)nccn3c2=O)cc1,16.6,6.15,-8.83
CCCCOc1ccc(-c2cc3c4nnc(SCC(=O)Nc5cc(C)ccc5C)n4ccn3n2)cc1,-2.43,5.83,-10.24
O=C(Cn1nc2ccc(-c3ccc(Cl)cc3)nn2c1=O)N1CCN(c2ccc(F)cc2)CC1,-0.53,2.31,-8.76
CCOc1ccc(NC(=O)Cn2nc3c4c5c(sc4ncn3c2=O)CCCC5)cc1,5.11,2.52,-9.01
Cc1ccc(CN(c2cc(C)cc(C)c2)S(=O)(=O)c2cccn3c(C)nnc23)cc1,1.08,-0.03,-12.99
Cc1cccc(CN(c2ccccc2)S(=O)(=O)c2cccn3c(C)nnc23)c1,4.77,-0.3,-6.4
Cc1ccc(CNC(=O)Cn2nc3c(SC4CCCCC4)nccn3c2=O)cc1,14.28,-1.05,-11.99
Cc1ccc(-c2cc3c4nnc(SCC(=O)Nc5cccc(Cl)c5C)n4ccn3n2)cc1,-0.41,0.76,-8.53
CCOc1ccc(-n2ccn3c(SCc4cccc(C(F)(F)F)c4)nnc3c2=O)cc1,0.24,0.48,-7.62
CCOC(=O)c1ccccc1NC(=O)CSc1nc2ccccc2n2c(C(C)C)nnc12,12.78,1.73,-19.92
Cc1cc2nn(CC(=O)Nc3ccccc3F)c(=O)n2c(Nc2ccc(C)c(F)c2)n1,4.36,4.06,-8.37
Cc1cc(C)cc(NC(=O)Cn2nc3n(C)c(=O)c4c(c(-c5ccccc5)cn4C)n3c2=O)c1,6.43,0.06,-5.54
Cc1cc2nn(CC(=O)Nc3cc(F)ccc3C)c(=O)n2c(Nc2ccc(C)c(F)c2)n1,11.43,3.99,-7.37
COc1cccc(-n2ccn3c(SCC(=O)Nc4ccc(OC)c(OC)c4)nnc3c2=O)c1,16.13,5.16,-5.69
O=C(Cn1nc2c(SC3CCCCC3)nccn2c1=O)Nc1ccc(F)cc1,10.22,0.1,-30.85
O=S(=O)(c1ccc2nncn2c1)N(Cc1ccccc1F)c1ccc(F)c(F)c1,-0.52,1.44,-2.71

Structure (SMILES),Inhibition (Klebsiella pneumoniae) [%],Inhibition (Candida albicans) [%],Inhibition (Cryptococcus neoformans) [%]
N#Cc1ccc(NC(=O)CSc2nnc3c4cc(-c5ccc(F)cc5)nn4ccn23)cc1,11.54,18.84,-16.45
COc1cc(OC)c(NC(=O)Cn2nc3c(Oc4ccc(C)cc4)nccn3c2=O)cc1Cl,2,2.42,-3.76
C=Cc1ccc(CN(c2ccc(C(C)C)cc2)S(=O)(=O)c2cccn3cnnc23)cc1,14.46,3.5,-17.09
COc1cccc(NC(=O)Cn2nc3c4c5c(sc4ncn3c2=O)CCCC5)c1,10.28,6.83,-22.51
CC(C)(C)Sc1ccc2nn(CC(=O)Nc3ccc(Cl)cc3)c(=O)n2n1,16.93,5.49,-24.82
Cc1cccc(C)c1NC(=O)Cn1nc2c3cc(-c4ccc(Cl)cc4)nn3ccn2c1=O,6.6,-0.5,-16.41
COc1cccc(-n2ccn3c(SCC(=O)c4cccc(Cl)c4)nnc3c2=O)c1,6.31,2.28,-6.56
Cc1ccc(NC(=O)CSc2nc3ccccc3n3c(C(C)C)nnc23)c(Cl)c1,0.92,27.99,-3.15
Cc1cc(C)cc(NC(=O)Cn2nc3ccc(-c4ccc(C)c(C)c4)nn3c2=O)c1,5.54,21.88,-18.49
COc1ccc(CN(c2ccc(F)c(F)c2)S(=O)(=O)c2ccc3nncn3c2)cc1,12.63,0.74,-4.76
Cc1ccc(-c2cc3c4nn(CC(=O)Nc5ccccc5C)c(=O)n4ccn3n2)cc1C,7.72,19.26,-10.57
Cc1ccccc1Oc1nccn2c(=O)n(CC(=O)Nc3cc(Cl)ccc3Cl)nc12,4.89,2.23,-9.52
NC(=O)CSc1nnc2c(=O)n(-c3ccc(F)cc3)ccn12,0.07,2.37,-6.51
COc1ccc(NC(=O)c2ccc3nn(CC(=O)Nc4ccc(C(C)C)cc4)c(=O)n3c2)cc1,5.27,10.58,-13.36
COc1ccc(CN(c2cc(C)cc(C)c2)S(=O)(=O)c2cccn3c(C)nnc23)cc1,-1.14,2.31,-5.62
Cc1cccc(N(Cc2ccccc2)S(=O)(=O)c2cccn3c(C)nnc23)c1,11.16,8.73,-3.61
O=C(CSc1nnc2c(=O)n(-c3ccccc3)ccn12)Nc1ccc(Br)cc1,9.81,2.41,-15.78
O=C(Cn1nc2c3cc(-c4ccccc4)nn3ccn2c1=O)N1CCCc2ccccc21,12.97,-0.58,-23.31
Cc1ccc(NC(=O)CSc2nnc3n(CC4CCCO4)c(=O)c4sccc4n23)cc1F (stereo not drawn),6.62,-2.27,-15.18
Cc1cccc(Sc2nc3ccccc3n3c(=O)n(CC(=O)Nc4c(C)cc(C)cc4C)nc23)c1,10.9,0.56,-23.88
COc1cccc(CSc2nnc3c(=O)n(-c4ccccc4OC)ccn23)c1,6.64,1.36,-5.34

Structure (SMILES),Inhibition (Klebsiella pneumoniae) [%],Inhibition (Candida albicans) [%],Inhibition (Cryptococcus neoformans) [%]
Cc1cccc(NC(=O)Cn2nc3c(SCc4ccccc4)nccn3c2=O)c1C,5.49,0.78,-13.96
CCc1ccc(N(Cc2cccc(F)c2)S(=O)(=O)c2cccn3c(C)nnc23)cc1,8.24,0.68,-10.22
COc1cc(NC(=O)C(C)Sc2nnc3c(=O)n(-c4ccc(F)cc4)ccn23)cc(OC)c1 (stereo not drawn),6.23,7.68,-7.14
NC(=O)C1CCN(C(=O)CCc2nnc3c(N4CCCCC4)nc4ccccc4n23)CC1,15.2,1.8,-5.85
CC(C)(C)Sc1ccc2nn(CC(=O)Nc3ccccc3C(F)(F)F)c(=O)n2n1,13.7,0.56,-20.81
CC(C)CCNC(=O)Cn1nc2n(Cc3ccco3)c(=O)c3sccc3n2c1=O,8.27,3.16,-8.69
CCc1nnc2c(SCC(=O)Nc3ccc(Br)cc3)nc3ccccc3n12,-1.42,31.58,-6.67
O=C(Cn1nc2c(SC3CCCCC3)nccn2c1=O)Nc1cccc(Br)c1,-4.59,26.25,-20.18
COc1ccc(-c2cc3c4nn(CC(=O)Nc5ccccc5)c(=O)n4ccn3n2)cc1,8.66,6.28,-7.06
COc1ccc(NC(=O)Cn2nc3c(N4CCOCC4)nccn3c2=O)cc1Cl,-0.16,2.64,-7.27
Cc1ccc(Oc2nccn3c(=O)n(CC(=O)NCc4ccccc4Cl)nc23)cc1,6.19,1.69,-7.33
CCc1nnc2c(S(=O)(=O)N(Cc3cc(F)cc(F)c3)c3ccccc3)cccn12,9.94,6.55,-7.12
COc1cccc(Oc2nccn3c(=O)n(CC(=O)NCc4cccs4)nc23)c1,11.61,0.8,-9.44
Cc1ccc(N(Cc2ccccc2F)S(=O)(=O)c2ccc3nncn3c2)cc1,-0.06,0.13,-11.13
O=C(CSc1nnc2c3cc(-c4ccccc4)nn3ccn12)NCc1ccc(Cl)cc1,14.11,6.05,-28.72
O=C(CSc1nc2ccccc2n2c(-c3ccccc3)nnc12)Nc1ccc(Br)cc1,12.64,10.16,-26.76
Cc1nnc2ccc(S(=O)(=O)N(Cc3cccc(F)c3)c3cccc(Cl)c3)cn12,-2.92,-0.21,-11.05
Cc1ccc(-c2ccc3nn(CC(=O)Nc4ccc(C#N)cc4)c(=O)n3n2)cc1C,8.41,3.47,-12.02
CC(C)c1ccc(Cn2c(=O)c3sccc3n3c(SCc4cccc(C(F)(F)F)c4)nnc23)cc1,5.43,-0.58,-12.8
